# Test results published in PubChem BioAssay (EPA / NIEHS).
# Results filed as inconclusive are left out. Activity calls are given as the source filed them. Rule for the calls: active = hit-call score of the fitted dose curve at least 0.9, where 1 is the maximum; inconclusive = response in the unintended direction; inactive = score below 0.9. Where a SMILES comes first, the peptide text is derived from it. Bridges are numbered along the chain shown (N, C = ends). [ ]: non-standard residue; d: D form. hArg = N=C(N)NCCCC[C@H](N)C(=O)O; Mpa = O=C(O)CCS
# Target: Cellular tumor antigen p53 (Homo sapiens) (UniProt P04637)
# Sequence (P04637 whole entry, looked up): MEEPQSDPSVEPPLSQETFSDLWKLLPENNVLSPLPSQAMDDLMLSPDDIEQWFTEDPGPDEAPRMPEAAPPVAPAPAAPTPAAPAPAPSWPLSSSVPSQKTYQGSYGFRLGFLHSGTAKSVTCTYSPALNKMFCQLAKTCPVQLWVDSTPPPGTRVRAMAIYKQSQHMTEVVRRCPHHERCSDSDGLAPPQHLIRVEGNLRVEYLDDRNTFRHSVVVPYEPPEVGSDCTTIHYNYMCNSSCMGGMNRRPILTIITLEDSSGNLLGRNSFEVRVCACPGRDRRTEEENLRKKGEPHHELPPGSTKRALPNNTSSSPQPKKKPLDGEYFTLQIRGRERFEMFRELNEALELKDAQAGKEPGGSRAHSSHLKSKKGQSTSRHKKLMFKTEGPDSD
# Assay: TOX21_p53_BLA_p3_ratio: Tox21 HCT-116 p53 Agonism Beta-lactamase Assay, Ratio, Phase 3 (AID 2283596)
# Outline: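 HCT116 p53-bla cells (4000/well) given compound in DMSO (217-fold dilution) after 5 h, incubated 16 h at 37C. CCF4-AM substrate 2 h at room temperature; 460/530 nm emission ratio, gain fitted against DMSO.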
SMILES,outcome,AC50
C[C@@H](O)C(=O)O,inactive,
NC(=O)[C@@H]1CSSCCC(=O)N[C@@H](CCCCN=C(N)N)C(=O)NCC(=O)N[C@@H](CC(=O)O)C(=O)N[C@H](Cc2c[nH]c3ccccc23)C(=O)N2CCC[C@H]2C(=O)N1 ([Mpa][hArg]GD[dW]PC-NH2; disulfide 1-7),inactive,
C[C@]12CC[C@@H]3c4ccc(OC(=O)c5ccccc5)cc4CC[C@H]3[C@@H]1CC[C@@H]2O,inactive,
OCC1(CO)COC(C(Cl)(Cl)Cl)OC1,inactive,
CN(CCOc1ccc(NS(C)(=O)=O)cc1)CCc1ccc(NS(C)(=O)=O)cc1,inactive,
CC(C)NCC(O)COc1ccccc1-n1cccc1 (stereo not drawn),inactive,
OCC(O)CN1CCN(c2ccccc2)CC1 (stereo not drawn),inactive,
Cl.Cl.N.N.[Cl-].[Cl-].[Pt+2],inactive,
Nc1ccc(Cl)cc1[N+](=O)[O-],inactive,
C[C@H]1NCc2cc(-c3ccc4c(=O)c(C(=O)O)cn(C5CC5)c4c3OC(F)F)ccc21,inactive,
CCCCNC(=O)NCCCC,inactive,
CC(=O)N[C@@H](CC(=O)N[C@@H](CCC(=O)O)C(=O)O)C(=O)O,inactive,
COc1ccc(NS(=O)(=O)c2ccc(N)cc2)nn1,inactive,
O=Nc1ccc(NO)cc1,inactive,
Nc1ccc(N=Nc2ccc(N)cc2)cc1,inactive,
Cc1nc(-c2ccc(Cl)cc2)oc1COC(C)(C)C(=O)O,inactive,
COc1cc(C(=O)NCCCCCC(=O)O)cc(OC)c1OC,inactive,
O=C(COCCOCCOCC(=O)Nc1c(I)cc(I)c(C(=O)O)c1I)Nc1c(I)cc(I)c(C(=O)O)c1I,inactive,
C=CCSSSCC=C,,8.68 µM (active)
CCCCCC/C=C/C(=O)OC,inactive,

SMILES,outcome,AC50
CC(C)C[C@@H](N)C(=O)O,inactive,
C=CC[N@@+]12CC[C@@]34c5ccccc5N5/C=C6/[C@H]7C[C@H]8[C@@]9(CC[N@@+]8(CC=C)C/C7=C/CO)c7ccccc7N(/C=C(/[C@@H](C[C@@H]31)/C(=C\CO)C2)[C@H]54)[C@@H]69,inactive,
COc1ccc(CCC(=O)c2c(O)cc(O[C@@H]3O[C@H](CO)[C@@H](O)[C@H](O)[C@H]3O[C@@H]3O[C@@H](C)[C@H](O)[C@@H](O)[C@H]3O)cc2O)cc1O,inactive,
CC(C)(C)c1ccc(C=O)cc1,inactive,
CCOc1ccc2ccccc2c1C(=O)N[C@@H]1C(=O)N2[C@@H]1SC(C)(C)[C@@H]2C(=O)O,inactive,
C[C@H](O)C(=O)Nc1c(I)c(C(=O)NC(CO)CO)c(I)c(C(=O)NC(CO)CO)c1I,inactive,
CC(C)(C)C(=O)OCC(=O)[C@H]1CC[C@H]2[C@@H]3CCC4=CC(=O)CC[C@]4(C)[C@H]3CC[C@]12C,inactive,
Cn1cnc2ncnc(N)c21,inactive,
CC1CCCC(C)N1NC(=O)c1ccc(Cl)c(S(N)(=O)=O)c1 (stereo not drawn),inactive,
Cc1ccccc1C(=O)O,inactive,
Clc1ccc2nsnc2c1NC1=NCCN1,inactive,
CC(C)CCC[C@@H](C)[C@H]1CC(=O)C2=C3CC[C@H]4C[C@@H](O)CC[C@]4(C)[C@H]3CC[C@@]21C,inactive,
CN1CCN(C2=Nc3cc(F)ccc3Cc3ccccc32)CC1,inactive,
CC1=C(/C=C/C(C)=C/C=C/C(C)=C/C=C/C=C(C)/C=C/C=C(C)/C=C/C2=C(C)C(=O)CCC2(C)C)C(C)(C)CCC1=O,inactive,
C[N+](C)(C)CC(O)CCl (stereo not drawn),inactive,
N=C(N)c1ccc(C=Cc2ccc(C(=N)N)cc2O)cc1,inactive,
C=CC(=O)OCCOCCOC(=O)C=C,inactive,
Nc1nc(NC2CC2)c2ncn([C@H]3C=C[C@@H](CO)C3)c2n1,inactive,
NC[C@H]1O[C@H](O[C@H]2[C@H](O)[C@@H](O[C@H]3O[C@H](CO)[C@@H](O)[C@H](N)[C@H]3O)[C@H](N)C[C@@H]2N)[C@H](N)[C@@H](O)[C@@H]1O,inactive,

# Test system: not listed separately
# Assay: TOX21_p53_BLA_p4_viability: Viability Assessment in the Tox21 HCT-116 p53 Agonism Beta-lactamase Assay, Phase 4 (AID 2283597);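 note: hits lower the luminescence signal meaning cytotoxicity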
# Outline: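 Luminescent ATP readout (CellTiter-Glo, 30 min, room temperature) in the same wells as the p53 bla ratio. HCT116 cells were treated for 16 h at 37C with DMSO-dissolved compounds.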
row,SMILES,outcome
1,Cc1ccccc1C(=O)O,inactive
2,CN1CCN(C2=Nc3cc(F)ccc3Cc3ccccc32)CC1,inactive
3,C[N+](C)(C)CC(O)CCl (stereo not drawn),inactive

# Target: Cellular tumor antigen p53 (Homo sapiens) (UniProt P04637)
# Assay: TOX21_p53_BLA_p5_ratio: Tox21 HCT-116 p53 Agonism Beta-lactamase Assay, Ratio, Phase 5 (AID 2283599)
# Outline: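 HCT-116 cells carrying a p53-inducible beta-lactamase reporter were seeded at 4000 cells/well and dosed after 5 h with compound in DMSO (217-fold dilution). After 16 h at 37C, CCF4-AM substrate was added for 2 h, and the 460/530 nm emission ratio was scored as gain-of-signal versus DMSO.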
SMILES,outcome,AC50
C[C@@H](O)C(=O)O,inactive,
NC(=O)[C@@H]1CSSCCC(=O)N[C@@H](CCCCN=C(N)N)C(=O)NCC(=O)N[C@@H](CC(=O)O)C(=O)N[C@H](Cc2c[nH]c3ccccc23)C(=O)N2CCC[C@H]2C(=O)N1 ([Mpa][hArg]GD[dW]PC-NH2; disulfide 1-7),inactive,
C[C@]12CC[C@@H]3c4ccc(OC(=O)c5ccccc5)cc4CC[C@H]3[C@@H]1CC[C@@H]2O,inactive,
OCC1(CO)COC(C(Cl)(Cl)Cl)OC1,inactive,
CN(CCOc1ccc(NS(C)(=O)=O)cc1)CCc1ccc(NS(C)(=O)=O)cc1,,37.7 µM (active)
CC(C)NCC(O)COc1ccccc1-n1cccc1 (stereo not drawn),inactive,
OCC(O)CN1CCN(c2ccccc2)CC1 (stereo not drawn),inactive,
Cl.Cl.N.N.[Cl-].[Cl-].[Pt+2],inactive,
Nc1ccc(Cl)cc1[N+](=O)[O-],inactive,
C[C@H]1NCc2cc(-c3ccc4c(=O)c(C(=O)O)cn(C5CC5)c4c3OC(F)F)ccc21,inactive,
CCCCNC(=O)NCCCC,inactive,
CC(=O)N[C@@H](CC(=O)N[C@@H](CCC(=O)O)C(=O)O)C(=O)O,inactive,
COc1ccc(NS(=O)(=O)c2ccc(N)cc2)nn1,inactive,
O=Nc1ccc(NO)cc1,inactive,
Nc1ccc(N=Nc2ccc(N)cc2)cc1,inactive,
Cc1nc(-c2ccc(Cl)cc2)oc1COC(C)(C)C(=O)O,inactive,
COc1cc(C(=O)NCCCCCC(=O)O)cc(OC)c1OC,inactive,
O=C(COCCOCCOCC(=O)Nc1c(I)cc(I)c(C(=O)O)c1I)Nc1c(I)cc(I)c(C(=O)O)c1I,inactive,

SMILES,outcome,AC50
C=CCSSSCC=C,inactive,
CCCCCC/C=C/C(=O)OC,inactive,
CC(C)C[C@@H](N)C(=O)O,inactive,
C=CC[N@@+]12CC[C@@]34c5ccccc5N5/C=C6/[C@H]7C[C@H]8[C@@]9(CC[N@@+]8(CC=C)C/C7=C/CO)c7ccccc7N(/C=C(/[C@@H](C[C@@H]31)/C(=C\CO)C2)[C@H]54)[C@@H]69,inactive,
COc1ccc(CCC(=O)c2c(O)cc(O[C@@H]3O[C@H](CO)[C@@H](O)[C@H](O)[C@H]3O[C@@H]3O[C@@H](C)[C@H](O)[C@@H](O)[C@H]3O)cc2O)cc1O,inactive,
CC(C)(C)c1ccc(C=O)cc1,inactive,
CCOc1ccc2ccccc2c1C(=O)N[C@@H]1C(=O)N2[C@@H]1SC(C)(C)[C@@H]2C(=O)O,inactive,
C[C@H](O)C(=O)Nc1c(I)c(C(=O)NC(CO)CO)c(I)c(C(=O)NC(CO)CO)c1I,inactive,
CC(C)(C)C(=O)OCC(=O)[C@H]1CC[C@H]2[C@@H]3CCC4=CC(=O)CC[C@]4(C)[C@H]3CC[C@]12C,inactive,
Cn1cnc2ncnc(N)c21,inactive,
CC1CCCC(C)N1NC(=O)c1ccc(Cl)c(S(N)(=O)=O)c1 (stereo not drawn),inactive,
Clc1ccc2nsnc2c1NC1=NCCN1,inactive,
CC(C)CCC[C@@H](C)[C@H]1CC(=O)C2=C3CC[C@H]4C[C@@H](O)CC[C@]4(C)[C@H]3CC[C@@]21C,inactive,
CC1=C(/C=C/C(C)=C/C=C/C(C)=C/C=C/C=C(C)/C=C/C=C(C)/C=C/C2=C(C)C(=O)CCC2(C)C)C(C)(C)CCC1=O,inactive,
N=C(N)c1ccc(C=Cc2ccc(C(=N)N)cc2O)cc1,inactive,
C=CC(=O)OCCOCCOC(=O)C=C,inactive,
Nc1nc(NC2CC2)c2ncn([C@H]3C=C[C@@H](CO)C3)c2n1,inactive,
NC[C@H]1O[C@H](O[C@H]2[C@H](O)[C@@H](O[C@H]3O[C@H](CO)[C@@H](O)[C@H](N)[C@H]3O)[C@H](N)C[C@@H]2N)[C@H](N)[C@@H](O)[C@@H]1O,inactive,
